Assay outcomes: PubChem, National Center for Advancing Translational Sciences (NCATS)
Pf Dd2 inh: blocks in vitro growth of P. falciparum Dd2. P. falciparum Dd2 growth, SYBR Green, 72 h. Potency, µM (series often up to 28.9 µM), for the others: top-dose activity, negative = inhibition, most hits filed as inhibitors. 120,000 tested, 4.3% active; active means well fitted inhibition curve with a large enough effect;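 further: plate controls were DMSO vehicle for no effect and reference drug for full effect; nearly all actives have a fitted effect of over 65% in size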
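Infected erythrocytes (Dd2, 0.3% parasitemia, 2.5% hematocrit final) are added to compound in RPMI-1640/Albumax II medium, grown 72 h at 37C in low oxygen, then lysed with saponin/Triton-X containing SYBR Green and read by fluorescence.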
Starred values were filed as active, the others as inactive; i = inactive; [ ] = another dose, or the depositor's remark. The full list was thinned out, with hits kept by preference. Potency means the concentration at half of the fitted maximal effect.

SMILES	Pf Dd2 inh
CC(C)c1cc(C(=O)NCc2nnnn2-c2ccccc2)nc2ncnn12	-3.9%
CC(C)CN1C(=O)c2cccn2CC1C(=O)NCc1cccc(C(F)(F)F)c1 (centres undefined)	i
COc1cccc([S+](=O)([O-])N2CCn3c(nn(-c4ccc(F)cc4F)c3=O)C2)c1	-12.0%
CCN1c2cc(C(=O)Nc3cc(OC)ccc3OC)ccc2C(=O)N2CCCCCC21 (centres undefined)	-7.1%
CCc1ccc(NC(=O)Cn2c(-c3ccc(Cl)cc3)nc(C)c(CCO)c2=O)cc1	-11.7%
CNC(=O)CCn1ncc2cc(OCc3ccccc3-c3cnc(OC)nc3)ccc21	i
CCC1Oc2ccc(NC(=O)Cc3ccc(F)cc3)cc2CN(Cc2cccc(OC)c2)C1=O (centres undefined)	3.98µM*
Cc1noc(C)c1S(=O)(=O)NCC(=O)N1CCCCCNC(=O)CC1c1ccccc1 (centres undefined)	9.9%
Cc1nn(C)cc1C(C)NC(=O)CN1CCCc2nc(-c3ccccc3)ncc2C1=O (centres undefined)	-17.4%
CCOc1ccccc1NC(=O)N1CCC(N2C(=O)C3(CCCC3)C2c2ccccc2)CC1 (centres undefined)	8.91µM*
COc1cccc(N2CCN(C(=O)c3cnn(-c4ccc(C)cc4C)c3C3CCN(C(=O)OC(C)(C)C)CC3)CC2)c1	6.31µM*
O=C(NC1CCCCC1)c1ccc2c(c1)sc1nc(-c3ccccc3)cn12	i
CN1CCCC2(CC1)CCN(C(=O)CC13CC4CC(CC(O)(C4)C1)C3)CC2	-10.2%
CCNC(=O)N1CCCCCCNC(=O)[C@@H]2CCC[C@@H]21	27.3%
Cc1c(C(=O)OCc2ccccc2)[nH]c2c1C(=O)CC(c1ccc(Cl)cc1)C2 (centres undefined)	-1.7%
CCOc1ccc(NC(=O)CCn2ccn3nc4c(c3c2=O)CCCC4)cc1	-7.0%
C[C@H]1[C@@H]2[C@@H](O)C([C@H](C)C(=O)NCc3ccc(F)cc3)CC[C@@]2(C)CC[C@@H]1NC(=O)c1cnccn1 (some centres undefined)	8.91µM*
COc1ccc(S(=O)(=O)N(CC(=O)NCc2ccccc2OC)c2ccc(C)cc2)cc1	-20.3%
COc1ccccc1Nc1c2c(nc3ccc(NC(=O)c4cccc(F)c4)cc13)CCCC2	3.16µM*
Cc1cc(N2CCC3(CCCN(C)C3=O)C2)c2ccccc2n1 (centres undefined)	26.6%
CCOC(=O)c1c(S(=O)(=O)N2CCCC(C(=O)Nc3ncccc3C)C2)c(C)n(C)c1C (centres undefined)	i
CCOC(=O)c1c(S(=O)(=O)N2CCC(C(=O)N3CCN(c4ccccc4F)CC3)CC2)c(C)n(C)c1C	i
O=C(c1ccc(Cl)cc1)N1CCn2c(nn(-c3ccc(F)cc3F)c2=O)C1	4.5%
COc1ccc(CNC(=O)CC[C@]23CC[C@](C)(O)C[C@H]2C(C)(C)C[C@@H]3NC(=O)CC(C)(C)C)cc1	i
COc1ncccc1CN(Cc1cccnc1OC)C[C@H]1COCc2nc3ccc(C)cc3n21	4.47µM*
SMILES	Pf Dd2 inh
O=C(NC1CCOCC1)C1=NO[C@@H]2CN(c3ccc(F)c(Cl)c3)C[C@H]12	17.7%[44.1 µM]
COc1ccc(NC(=O)Cn2cccc2-c2nc(-c3ccccc3)no2)cc1	3.16µM*
N#Cc1ccccc1CN1CCNc2nc(CNCc3ccc4c(c3)OCO4)n(Cc3ccccc3)c2C1=O	6.31µM*
C=CCn1cc2c3c(cccc31)[C@H](CC(C)C)N[C@H](C(=O)NCc1ccc(OC)cc1)C2	i
Cn1ccnc1CN1CCCC(CCc2ccccc2)C1 (centres undefined)	11.2µM*
CN(Cc1ccc2nsnc2c1)C(=O)c1cccc(-n2cnnc2)c1	-3.0%
CC[C@H]1CN(C(=O)Nc2cccc(C(F)(F)F)c2)CC[C@H]1CC(=O)NCCN1CCCCC1	-6.2%
CN1CCC(N2CCC(O)(c3csc(CN4CCc5ccccc5C4)n3)CC2)CC1	i
Cc1ccc(CN2CCc3nc(Nc4ccc5c(c4)OCCO5)ncc3C2)cc1	9.4%
CCCN1C(=O)c2[nH]nc(-c3ccc(OC)cc3)c2C1c1ccccn1 (centres undefined)	-18.6%
CN1CCN(c2nc3c(c(=O)[nH]2)CCN(Cc2cccnc2)CC3)CC1	37.9%[5.79 µM]
Cc1ccc2[nH]c(CN3CCNCC(C(=O)O)C3)nc2c1C (centres undefined)	-12.9%
O=C(c1ccc(C(F)(F)F)cc1)N1CCC(c2nn(-c3ccc(F)cc3)c(=O)[nH]2)CC1	i
COc1cc(NC(=O)c2ccc3c(Cl)c4c(nc3c2)CCC4)cc(OC)c1OC	-18.4%
CNC(=O)[C@@H](c1ccc(Cl)cc1)N1CCC[C@H]1C(=O)NCCOC	8.7%[44.1 µM]
CC(=O)N1CCC(N2C[C@H](O)C[C@H]2c2nc(-c3ccccn3)no2)CC1	-21.3%[44.1 µM]
Cc1ccccc1-c1cnc2[nH]cc(CC(=O)NCc3cccnc3)c2c1	-14.8%[44.1 µM]
O=C1Nc2ccccc2CC12CCN2Cc1ccc(OC(F)(F)F)cc1 (centres undefined)	-20.3%
COc1cccc(CNC(=O)C2(c3ccc(NC(C)=O)cc3)CCCCC2)c1	-1.3%
N[C@@H]1CC[C@H](C(=O)NCc2csc(N3CCCC3)n2)C1	11.2µM*
CCC(C)NC(=O)c1ccc(-c2cccc(C#N)c2)o1 (centres undefined)	-7.8%
CC(C)c1nnc(C2CN(C(=O)Cc3ccsc3)CC23CCOCC3)o1 (centres undefined)	-14.0%
